The supplement of paper PMC7366291
Counter-ions that a name gives are not always drawn. ± gives the standard deviation or the standard deviation of the averaged measurements.

Assays:
Settings in all cases: 25 µM; exposure: 24-48 hpf
[1] = tested on: Danio rerio Tg(wt1b:EGFP) embryo, pronephros; assay: glomerular separation, fold change vs DMSO control; higher = glomeruli further apart (abnormal)
Summary of the method: (§1)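 Dechorionated Tg(wt1b:EGFP) zebrafish embryos were treated with 25 μM compound in 0.5% DMSO, in HEPES-buffered E3 with 0.003% PTU, from 24 to 48 hpf at 28.5°C. On maximum projections of dorsal pronephros images, 16 hand-placed reference points in Fiji gave distances and angles, and values more than 2 SD from the feature mean were left out. Results are fold changes over the mean of same-day DMSO-treated embryos.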

[2] = tested on: Danio rerio Tg(wt1b:EGFP) embryo, pronephros; assay: glomerular width (mean of left and right), fold change vs DMSO control; higher = wider glomerulus
Summary of the method: as §1

[3] = tested on: Danio rerio Tg(wt1b:EGFP) embryo, pronephros; assay: fraction of imaged embryos annotated as normal kidney; higher = less nephrotoxic; extreme values may be limits of the assay
Summary of the method: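 The read-out is the proportion of embryos in each treatment manually annotated as normal-kidney. Exposure ran from 24 to 48 hpf at 28.5°C in 12-well plates, using dechorionated Tg(wt1b:EGFP) zebrafish embryos in 5 mM HEPES-buffered E3 with 0.003% PTU, 0.5% DMSO and 25 μM compound. For imaging, larvae were anaesthetised with tricaine, positioned dorsally in agarose-filled 96-well plates and captured by widefield fluorescence (470 nm, 10 z-slices), with scoring done on maximum projections.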

[4] = tested on: Danio rerio Tg(wt1b:EGFP) embryo, pronephros; assay: pronephric angle neck segment to proximal convoluted tubule (mean of left and right), fold change vs DMSO control; higher = larger pronephric angle
Summary of the method: as §1

Structure (SMILES) | glomerular separation [1] | glomerular width [2] | fraction of imaged embryos annotated as normal kidney [3] | pronephric angle neck segment [4]
CC(C)(C)NCC(O)COc1cccc2c1CC(O)C(O)C2 (stereo not given) [Nadolol] | 0.664 ± 0.2 | 1.03 ± 0.12 | 0.833 | 0.908 ± 0.02
COC(=O)C1=C(C)NC(C)=C(C(=O)OC(C)C)C1c1cccc2nonc12 (stereo not given) [Isradipine] | 4.38 ± 1.4 | 0.666 ± 0.037 | 0 | 1.007 ± 0.0069
COc1ccc(C(=O)NCc2ccc(OCCN(C)C)cc2)cc1OC [Itopride] | 1.05 ± 0.44 | 0.962 ± 0.017 | 0.8 | 1.06 ± 0.055
C=CC1=C(C(=O)O)N2C(=O)[C@@H](NC(=O)/C(=N\O)c3csc(N)n3)[C@H]2SC1 [Cefdinir] | 0.772 ± 0.34 | 1.04 ± 0.029 | 1 | 1.003 ± 0.0083
Cc1cc(NS(=O)(=O)c2ccc(N)cc2)no1 [Sulfamethoxazole] | 0.872 ± 0.23 | 1.05 ± 0.026 | 0.833 | 0.9977 ± 0.0021
C#C[C@]1(O)CC[C@H]2[C@@H]3CCC4=CCCC[C@@H]4[C@H]3CC[C@@]21C [Lynestrenol] | 0.801 ± 0.38 | 0.994 ± 0.054 | 0.917 | 1.02 ± 0.051
Cc1cccc(N(C)C(=S)Oc2ccc3ccccc3c2)c1 [Tolnaftate] | 2.28 ± 1.3 | 0.952 ± 0.03 | 0.75 | 1.05 ± 0.065
COC(=O)C1=C(C)NC(C)=C(C(=O)OC)C1c1ccccc1[N+](=O)[O-] [Nifedipine] | 1.1 ± 0.54 | 1.05 ± 0.077 | 0 | 1.33 ± 0.09
CCOC(=O)O[C@]1(C(=O)OCCl)CC[C@H]2[C@@H]3CCC4=CC(=O)C=C[C@]4(C)[C@H]3[C@@H](O)C[C@@]21C [Loteprednol etabonate] | 1.27 ± 0.56 | 0.884 ± 0.029 | 0.833 | 1.09 ± 0.042
CN(C)CCN(Cc1cccs1)c1ccccn1 [Methapyrilene hydrochloride] | 0.984 ± 0.37 | 0.99 ± 0.077 | 0.917 | 0.9838 ± 0.0071
Cc1nnc(SCC2=C(C(=O)O)N3C(=O)[C@@H](NC(=O)Cn4cnnn4)[C@H]3SC2)s1 [Cefazolin sodium salt] | 0.771 ± 0.24 | 1.072 ± 0.008 | 0.75 | 1.03 ± 0.027
C[N+](C)(C)CCOC(N)=O [Carbachol] | 0.868 ± 0.25 | 1 ± 0.013 | 0.667 | 1.01 ± 0.047
CC(C)NCC(O)c1ccc(O)c(O)c1 (single isomer, unassigned; (-)) [(-)-Isoproterenol hydrochloride] | 0.881 ± 0.24 | 1.033 ± 0.0021 | 0.833 | 1.02 ± 0.021
CCOC(=O)OC(C)OC(=O)[C@@H]1N2C(=O)[C@@H](NC(=O)[C@H](N)c3ccccc3)[C@H]2SC1(C)C (stereo not given in full) [Bacampicillin hydrochloride] | 0.948 ± 0.29 | 1.01 ± 0.017 | 0.917 | 0.968 ± 0.034
O=C(NCC1CCCCN1)c1cc(OCC(F)(F)F)ccc1OCC(F)(F)F (stereo not given) [Flecainide acetate] | 0.977 ± 0.32 | 1.03 ± 0.022 | 0.75 | 0.961 ± 0.023
c1ccc(-c2ccc(C(c3ccccc3)n3ccnc3)cc2)cc1 (stereo not given) [Bifonazole] | 1.24 ± 0.55 | 0.786 ± 0.019 | 0.417 | 1.22 ± 0.14
CN(Cc1cnc2nc(N)nc(N)c2n1)c1ccc(C(=O)N[C@@H](CCC(=O)O)C(=O)O)cc1 (racemic) [Amethopterin (R,S)] | 1.29 ± 0.49 | 0.996 ± 0.022 | 0.75 | 1.03 ± 0.036
Nc1c2c(nc3ccccc13)CCCC2 [Tacrine hydrochloride] | 1.09 ± 0.33 | 1.01 ± 0.029 | 0.833 | 1.03 ± 0.042
NNCCc1ccccc1 [Phenelzine sulfate] | 0.964 ± 0.27 | 1.04 ± 0.016 | 0.833 | 0.93 ± 0.067
C[C@]12CCC(=O)C=C1CC[C@@H]1[C@@H]2C(=O)C[C@@]2(C)[C@H]1CC[C@]2(O)C(=O)CO [Cortisone] | 1.08 ± 0.37 | 1.13 ± 0.017 | 0.917 | 1.031 ± 0.0011
CC(=O)OC(C)C[N+](C)(C)C (stereo not given) [Methacholine chloride] | 0.765 ± 0.28 | 1.08 ± 0.0033 | 0.833 | 0.972 ± 0.011
CC=CC1=C(C(=O)O)N2C(=O)[C@@H](NC(=O)[C@H](N)c3ccc(O)cc3)[C@H]2SC1 [Cefprozil] | 0.967 ± 0.4 | 1.086 ± 0.0056 | 0.917 | 0.965 ± 0.061
COc1ccc2c(c1)N(C[C@H](C)CN(C)C)c1ccccc1S2 [Methotrimeprazine maleat salt] | 1.16 ± 0.65 | 0.993 ± 0.037 | 0.909 | 1.02 ± 0.016
CC(C)(C)NC[C@@H](O)COc1cccc2c1CCCC2=O [(+) -Levobunolol hydrochloride] | 0.984 ± 0.46 | 0.935 ± 0.054 | 0.75 | 1.03 ± 0.015
CCCCC(=O)N(Cc1ccc(-c2ccccc2-c2nnn[nH]2)cc1)[C@H](C(=O)O)C(C)C [Valsartan] | 0.756 ± 0.22 | 1.09 ± 0.026 | 1 | 0.991 ± 0.021
CC(C)(O/N=C(\C(=O)N[C@@H]1C(=O)N2C(C(=O)[O-])=C(C[n+]3ccccc3)CS[C@H]12)c1csc(N)n1)C(=O)O [Ceftazidime pentahydrate] | 0.761 ± 0.12 | 0.993 ± 0.046 | 1 | 0.961 ± 0.018
COc1ccc([C@@H]2Sc3ccccc3N(CCN(C)C)C(=O)[C@@H]2OC(C)=O)cc1 [Diltiazem hydrochloride] | 0.914 ± 0.32 | 1.24 ± 0.11 | 0.667 | 1.211 ± 0.0023
Cc1c(Nc2ncccc2C(=O)O)cccc1C(F)(F)F [Flunixin meglumine] | 6.16 ± 1.6 | 0.491 ± 0.031 | 0 | 1.9787 ± 0.0013

Structure (SMILES) | glomerular separation [1] | glomerular width [2] | fraction of imaged embryos annotated as normal kidney [3] | pronephric angle neck segment [4]
C[C@H]1[C@H](NC(=O)/C(=N\OC(C)(C)C(=O)O)c2csc(N)n2)C(=O)N1S(=O)(=O)O [Aztreonam] | 0.857 ± 0.2 | 1.143 ± 0.0015 | 0.917 | 0.9634 ± 0.0095
CCCCNc1ccc(C(=O)OCCOCCOCCOCCOCCOCCOCCOCCOCCOC)cc1 [Benzonatate] | 1.12 ± 0.54 | 0.897 ± 0.012 | 0.7 | 1.09 ± 0.039
Clc1ccc(CSC(Cn2ccnc2)c2ccc(Cl)cc2Cl)cc1 (stereo not given) [Sulconazole nitrate] | 2.88 ± 1.5 | 0.798 ± 0.035 | 0.25 | 1.38 ± 0.15
CC=CC(=O)N(CC)c1ccccc1C [Crotamiton] | 0.867 ± 0.16 | 0.96 ± 0.038 | 1 | 1 ± 0.019
CCCOc1ccc2[nH]c(NC(=O)OC)nc2c1 [Oxibendazol] | 5.39 ± 2.3 | 0.505 ± 0.067 | 0 | 1.8 ± 0.035
CCCCCCCCNC(C)C(O)c1ccc(SC(C)C)cc1 (stereo not given) [Suloctidil] | 4.23 ± 2.2 | 0.877 ± 0.029 | 0 | 1.48 ± 0.033
CCOC(=O)[C@H](CCc1ccccc1)N[C@@H](C)C(=O)N1[C@H](C(=O)O)C[C@@H]2CCC[C@@H]21 [Ramipril] | 0.977 ± 0.26 | 0.8501 ± 0.0032 | 1 | 1.037 ± 0.0046
COC(=O)C1=C(C)NC(C)=C(C(=O)OC2CCCN(Cc3ccccc3)C2)C1c1cccc([N+](=O)[O-])c1 (stereo not given) [Benidipine hydrochloride] | 4.55 ± 0.53 | 0.7 ± 0.061 | 0 | 0.99 ± 0.056
OCCN1CCN(CC/C=C2/c3ccccc3Sc3ccc(Cl)cc32)CC1 [Zuclopenthixol dihydrochloride] | 1.17 ± 0.21 | 0.97247 ± 0.0005 | 0.833 | 1.01 ± 0.039
Nc1ncnc2c1ncn2C1OC(COP(=O)(O)O)C(O)C1O (stereo not given) [Adenosine 5'-monophosphate monohydrate] | 0.936 ± 0.26 | 1.029 ± 0.0059 | 0.917 | 0.9657 ± 0.0086
CCCCc1oc2ccccc2c1C(=O)c1cc(I)c(OCCN(CC)CC)c(I)c1 [Amiodarone hydrochloride] | 2 ± 1.1 | 0.862 ± 0.021 | 0.4 | 1.14 ± 0.13
C#C[C@]1(O)CC[C@H]2[C@@H]3CCC4=CC(=O)CC[C@@H]4[C@H]3CC[C@@]21C [Norethindrone] | 0.967 ± 0.35 | 0.934 ± 0.068 | 0.909 | 1 ± 0.022
COc1cc(C(=O)NC2CCCNC2)cc(OC)c1OC (stereo not given) [Troxipide] | 1.14 ± 0.54 | 0.976 ± 0.011 | 0.917 | 0.953 ± 0.027
CC1(C)O[C@@H]2C[C@H]3[C@@H]4C[C@H](F)C5=CC(=O)C=C[C@]5(C)[C@@]4(F)[C@@H](O)C[C@]3(C)[C@]2(C(=O)CO)O1 [Fluocinolone acetonide] | 1.23 ± 0.54 | 1.26 ± 0.028 | 0.0833 | 1.02 ± 0.065
CCCCc1ccc2[nH]c(NC(=O)OC)nc2c1 [Parbendazole] | 2.51 ± 0.79 | 0.5042 ± 0.0026 | 0 | 1.81 ± 0.054
O=C1c2ccccc2C(=O)C1c1ccccc1 [Phenindione] | 1.02 ± 0.37 | 1.07 ± 0.052 | 0.75 | 0.919 ± 0.013
COc1ccccc1N1CCN(CCCNc2cc(=O)n(C)c(=O)n2C)CC1 [Urapidil hydrochloride] | 1.09 ± 0.36 | 0.969 ± 0.025 | 0.917 | 1.02 ± 0.025
CC[C@H]1OC(=O)[C@H](C)[C@@H](O[C@H]2C[C@@](C)(OC)[C@@H](O)[C@H](C)O2)[C@H](C)[C@@H](O[C@@H]2O[C@H](C)C[C@H](N(C)C)[C@H]2O)[C@](C)(O)C[C@@H](C)CN(C)[C@H](C)[C@@H](O)[C@]1(C)O [Azithromycin] | 0.933 ± 0.41 | 0.945 ± 0.022 | 1 | 1.012 ± 0.0055
Nc1nc(=O)c2nc(CNc3ccc(C(=O)N[C@@H](CCC(=O)O)C(=O)O)cc3)cnc2[nH]1 [Folic acid] | 0.808 ± 0.29 | 0.941 ± 0.044 | 0.636 | 1.04 ± 0.014
O=C(O)Cc1sc(-c2ccccc2)nc1-c1ccc(Cl)cc1 [Fentiazac] | 6.56 ± 3.2 | 0.503 ± 0.018 | 0 | 1.75 ± 0.059
CCCCOc1ccc(CC(=O)NO)cc1 [Bufexamac] | 1.11 ± 0.37 | 1.015 ± 0.0014 | 0.75 | 0.9927 ± 0.0019
CCN(CC)CCOC(=O)C(Cc1cccc2ccccc12)CC1CCCO1 (stereo not given) [Nafronyl oxalate] | 1.2 ± 0.63 | 0.945 ± 0.058 | 0.583 | 1.04 ± 0.054
NCc1ccc(S(N)(=O)=O)cc1 [Mafenide hydrochloride] | 0.887 ± 0.27 | 1.09 ± 0.019 | 0.833 | 0.9512 ± 0.0031
Cc1cc(C(C)(C)C)cc(C)c1CC1=NCCN1 [Xylometazoline hydrochloride] | 1.11 ± 0.42 | 0.948 ± 0.05 | 1 | 1 ± 0.012
Cn1c(=O)c2c(ncn2CC(=O)O)n(C)c1=O [Acefylline] | 1.12 ± 0.41 | 1 ± 0.029 | 0.917 | 1.02 ± 0.035
OCCN1C[C@H](O)[C@@H](O)[C@H](O)[C@H]1CO [Miglitol] | 1.12 ± 0.48 | 0.995 ± 0.011 | 0.909 | 0.982 ± 0.0086
CN(C)CCCN1c2ccccc2CCc2ccc(Cl)cc21 [Clomipramine hydrochloride] | 1.18 ± 0.38 | 0.947 ± 0.035 | 0.667 | 1.06 ± 0.014
